Source: PubChem BioAssay AID504334 (NMMLSC, 2011)

Assay: AGP1-GFP expression modulators, hit retest, confirmation, cell-based, flow cytometry, S. cerevisiae, cherry pick set 3 (AID 504334);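 also: median GFP fluorescence per well by flow cytometry over the all cells gate; ratio of sample to mean DMSO control signal so DMSO = 100% not 0%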
Details: S. cerevisiae AGP1-GFP strain, 3 h, at 10 µM, stronger effect = higher value;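 active = response relative to DMSO over 150%; inconclusive = yeast strain with under 70 recorded events; inactive = the rest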

Percent response vs DMSO, inactive:
COc1ccc(OC)c2c(C)cc(C)nc12 97.1%
CCCC(=O)Nn1cnc2c(c1=O)C1(CCCCC1)Cc1ccccc1-2 102%
CC1=CN2C(=N)/C(=C/c3ccco3)C(=O)N=C2S1 97.1%
Cc1nc(Nc2ccc(Cl)cc2)c(C#N)c(=O)[nH]1 101%
CSc1nc(Nc2ccc(Cl)cc2)c(C#N)c(=O)[nH]1 98.4%
Oc1c(Br)cc(Br)c2cccnc12 109%
CCOC(=O)CS(=O)(=O)c1nc(-c2ccccc2)cc(C(F)(F)F)n1 122%
COc1cccc(OCc2cc(C(=O)N3CCN(C)C(c4ccccc4)C3)no2)c1 (stereo not drawn) 101%
O=C(O)c1ccc2cccnc2c1O 99.8%
O=C(Nc1ccccc1)O/N=C1/CCCc2occc21 94.4%
Cn1c(NCCCO)nc2c(c1=O)C1(CCCCC1)Cc1ccccc1-2 104%
CC1=NNC(=O)/C1=C\c1cn(-c2ccccc2)nc1-c1ccc(F)cc1 108%
FC(F)Oc1cccc2cccnc12 96.4%
CC(=O)Nn1cnc2c(c1=O)C1(CCCC1)Cc1ccccc1-2 99.1%
COc1cccc2c(Cl)c(CCCl)c(C)nc12 99.8%
CSc1ccccc1OCc1cc(C(=O)N2CCN(C)C(c3ccccc3)C2)no1 (stereo not drawn) 101%
C/C(=C\C(=O)c1ccccc1)Nc1ccc(O)cc1 98.4%
O=C(O)c1ccccc1-c1ccccc1C(=O)Nc1ccc(-c2nc3cc(Cl)ccc3o2)cc1 103%
